# Results reported in PubChem BioAssay (NCI).
# This is part of a sample that, as a whole, favours compounds with a hit. Of some 83,000 tested, about 20% had one in any assay.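 Negative percent growth values reflect cell death: -40 means 40% of the cells present at the start died, and -100 means all died.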 A number with no mark means an inactive call. Calls of active or inactive are those of the source. Rule for the calls: active = growth percent below 10; inactive = the rest.
# Assays:
# Experiment in all cases: NCI-60 one-dose screen, 48 h (100 = growth as untreated, 0 = no growth, -100 = all killed)
# Details in all cases: 10 µM unless noted
# SR leukemia = test system: SR leukemia
# RPMI-8226 leukemia = test system: RPMI-8226 leukemia
# OVCAR-8 ovarian = test system: OVCAR-8 ovarian
# OVCAR-5 ovarian = test system: OVCAR-5 ovarian
# OVCAR-4 ovarian = test system: OVCAR-4 ovarian
# SK-OV-3 ovarian = test system: SK-OV-3 ovarian
# IGROV1 ovarian = test system: IGROV1 ovarian
# OVCAR-3 ovarian = test system: OVCAR-3 ovarian
# NCI/ADR-RES ovarian = test system: NCI/ADR-RES ovarian
# HS 578T breast = test system: HS 578T breast
SMILES,growth (SR leukemia),growth (RPMI-8226 leukemia),growth (OVCAR-8 ovarian),growth (OVCAR-5 ovarian),growth (OVCAR-4 ovarian),growth (SK-OV-3 ovarian),growth (IGROV1 ovarian),growth (OVCAR-3 ovarian),growth (NCI/ADR-RES ovarian),growth (HS 578T breast)
COc1cc([C@@H](CCO)C[C@H](C)c2ccc3ccccc3c2)cc(OC)c1OC,24.5%,22.6%,43.5%,70.2%,55.8%,33.8%,51.2%,8.71% (active),16.5%,
COc1cc(O)c2c(=O)c3c(CC=C(C)C)cc(OC)c(O)c3oc2c1,24.7%,29.8%,26.4%,51.2%,52.5%,17%,41.7%,1.93% (active),16.1%,36.1%
CCOC(=O)C1=C(CC(O)c2ccc(OC)cc2OC)NC(=O)NC1c1ccccc1 (stereo not given),75.9%,99.2%,109%,88.7%,106%,114%,118%,109%,107%,
OC1CSSC1Cn1cnc2c(Nc3ccc(OCc4cccc(F)c4)c(Cl)c3)ncnc21 (stereo not given),-29.9% (active),-37.5% (active),37.4%,41%,4.03% (active),-8.67% (active),41.4%,-70.2% (active),1.93% (active),59.2%
CCN1C2CCC1/C(=C\c1ccccc1)C(=O)/C2=C/c1ccccc1,27.3%,38.2%,22.5%,88.3%,46.1%,78.5%,49.9%,13%,15.1%,71.4%
c1ccc(Cn2cc3c(c2-c2ccccc2)CCc2cnoc2-3)cc1,37.3%,46.7%,84.5%,96%,86.2%,88%,76.6%,56.7%,40.6%,71.5%
CNC(=O)c1cc(Oc2ccc3c(c2)sc2nc(-c4cc(C(F)(F)F)cc(C(F)(F)F)c4)cn23)ccn1,34%,50.1%,36.1%,91.4%,24.8%,46.7%,74.1%,68.3%,68.3%,49.4%
O=C(NCc1ccc(Cn2c(=O)sn(-c3ccccc3)c2=O)cc1)OCc1ccc2cccc(O)c2n1,-11.3% (active),-22.5% (active),-0.135% (active),-61.2% (active),-33.6% (active),75.8%,-76.5% (active),-87.1% (active),-28.1% (active),-1.39% (active)
Cc1ccc(-c2csc(NC(=O)CSc3nc(N)cc(N)n3)n2)cc1,42.9%,44%,71%,91.2%,64%,88%,74.1%,73.2%,51.8%,87.6%
COCCn1cc(-c2csc(-c3c[nH]c4ccccc34)n2)c2cccnc21,8.15% (active),43.8%,38.6%,75.7%,44.3%,49.5%,41.8%,20.7%,12.7%,
CN(C)CCCC1(c2ccc(F)cc2)OCc2cc(-c3csc4ccccc34)ccc21 (stereo not given),-8.7% (active),-40.7% (active),-23.2% (active),37%,26.4%,81.9%,-31.1% (active),-58.2% (active),37.9%,19.3%
Cc1ccc(Cc2cnc(NC(=O)/C=C/c3ccc(C)o3)s2)cc1,16.2%,26.8%,62%,60.3%,73.4%,42.9%,42.2%,-8.25% (active),33.9%,30.7%
Cc1c(O)cc(-c2cnc(N/N=C/c3ccccc3)s2)c(O)c1C,95.3%,51.5%,84.4%,110%,63.5%,102%,83.8%,95.5%,93.6%,91.2%
CCN(CC)CCOc1ccc(C(=O)/C=C\c2ccc(Cl)cc2Cl)cc1,-15.4% (active),-23.9% (active),53.3%,68%,52.6%,43.2%,32.2%,9.56% (active),49.9%,66.2%
COC(=O)[C@@]12CC=C(C)[C@]3(C[C@H](c4ccoc4)OC3=O)[C@H]1C=C[C@@H](O)[C@@]2(O)C(=O)OC,89.2%,120%,96.4%,103%,110%,99.9%,92.4%,105%,102%,111%
CN(C)CCC(CCN(C)C)(C(=O)O)c1ccccc1,110%,99.8%,102%,99.2%,105%,102%,93.7%,113%,112%,111%
Fc1cc2[nH]ncc2c2c3c(c(-c4cn[nH]c4C(F)(F)F)nc12)CCCC3,-30.2% (active),8.27% (active),6.94% (active),4.77% (active),24.1%,-24.5% (active),0.245% (active),-11.3% (active),45.6%,
CC(C)=CC(=O)N[C@H]1CC[C@]2(C)C3CC[C@]4(C)C(C(C)N(C)C)=CCC4C3CCC2[C@H]1O (stereo not given in full),30.2%,5.55% (active),77.6%,101%,7.83% (active),115%,51.3%,31.2%,71.6%,57.1%
COC(=O)c1sccc1-c1cc(O)c(C(=O)Nc2ccccc2)s1,92.8%,93.4%,101%,117%,89.7%,78.3%,95%,96.2%,93.2%,
CCCCCCCCn1ccc2cc(NC(=O)CN=[N+]=[N-])ccc21,100%,99.2%,96.9%,98.2%,103%,111%,87.2%,96%,116%,101%
O=S(Nc1ccccc1)c1ccc(Cl)cc1 (stereo not given),78.8%,99.3%,100%,109%,95.5%,109%,105%,112%,106%,
COc1ccc(C(=O)Nc2ncc(Cc3ccc(Cl)cc3)s2)cc1,5.82% (active),18.2%,25.7%,30.2%,49.1%,40%,14.4%,-16.2% (active),9.45% (active),18.2%
CN(C)c1ccc([C@@H](C(=O)Nc2cccc([N+](=O)[O-])c2)N(C(=O)c2cc3ccccc3[nH]2)c2cccc([N+](=O)[O-])c2)cc1,97%,92.6%,93.3%,94.7%,99.4%,103%,103%,111%,102%,
COC(=O)c1ccc2c(c1)c1c(C)c3cnccc3c(C)c1n2C,18.2%,-15.4% (active),0.0639% (active),-33.3% (active),-14.8% (active),-15.3% (active),-33.1% (active),-26% (active),-25% (active),
Cn1c(=O)[nH]c(=O)c2nc3c(nc21)-c1ccccc1C3=O,100%,108%,105%,99.6%,102%,111%,108%,107%,95.2%,
O=C(Cc1ccc(/C=C/C(=O)c2ncc[nH]2)cc1)Nc1cc(F)c(F)c(F)c1,14.9%,0.541% (active),41.7%,80.7%,72.7%,103%,55.8%,3.93% (active),66.5%,
COc1cc(C=C2C(=O)NC(=S)NC2=O)cc(CN2CCCC2)c1O,107%,106%,108%,106%,119%,94.4%,106%,111%,108%,106%
COc1ccc(/C=C2\CN(C(=O)C(Cl)Cl)C/C(=C\c3ccc(OC)c(OC)c3)C2=O)cc1OC,6.16% (active),-5.84% (active),19.1%,10.6%,19.8%,48.3%,-43.9% (active),-16.6% (active),13.7%,21.1%
